Sampled rows, rich in hits. Any-hit rate of the full collection: about 21%.
Pf growth 96h – inhibits malaria parasite growth, 96 h. Potency, µM (doses to about 28.7 µM), for inactives: at the top dose activity change, negative = inhibition, actives largely listed as inhibitors. P. falciparum luciferase reporter growth, 96 h. actives 6.9% (n = 320,000); also: potency is read from the fitted curve at half-maximal effect; % is scaled to controls: 0 for no effect and ±100 for the full control effect
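Cell-based qHTS: luciferase-tagged P. falciparum in erythrocytes (2% hematocrit, 0.05% parasitemia final) incubated with compounds for 96 hours, 37 C, 5% CO2; luciferase detection reagent then added and luminescence measured.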
Cycloheximide cs – counter-screen for Shiga toxin inhibitors: cycloheximide protein synthesis inhibition; max response, %; actives 12% (n = 300,000); cell reporter, cycloheximide protein synthesis inhibition counterscreen; AID 2314; in the data active = max response mostly above about 13%, no sharp cut-off; inactive = mostly below about 14%; also: read at 38.3 µM for the half of the compounds with a filed dose; 0% is about no effect
Pf growth 48h – P. falciparum growth inhibition at 48 hours (one generation). Potency, µM (top dose mostly 28.7 µM), inactives show top-dose activity change, negative = inhibition, most hits filed as inhibitors. actives 5.9% (n = 310,000). P. falciparum luciferase growth in erythrocytes, 48 h. AID 504832; also: potency is read from the fitted curve at half-maximal effect; % is scaled to controls: 0 for no effect and ±100 for the full control effect
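Firefly luciferase activity from engineered P. falciparum reports growth; inhibitors lower the luminescent signal. Cultures contained 2% hematocrit erythrocytes at 0.1% final parasitemia.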
Shiga inhibitor – inhibitors of Shiga toxin in Vero cells; Vero cells, Shiga toxin protein synthesis inhibition reporter; inhibition, % at 38.7 µM; actives 9.2% (n = 290,000); in the data active = inhibition mostly above about 28%, no sharp cut-off; inactive = mostly below about 43%; also: 0% is about no effect
Active calls of the source: *; i = inactive; u = inconclusive; x = no result given; + = active, no number; [ ] = another dose, or the depositor's remark. Unless noted, calls follow the shape of the dose curve; as a rule, active = well fitted inhibition curve with a large enough effect; inconclusive = small, poorly fitted or top-dose-only effect, or another doubt; inactive = no such curve, though single readings can be large or run the other way.

SMILES	Pf growth 96h	Cycloheximide cs	Pf growth 48h	Shiga inhibitor
O=C(NCc1ccccc1)c1ccc2c(=O)n(CC3CCCO3)c(=S)[nH]c2c1 (stereo not drawn)	0%	-1	-18%	18
CCC1CCCCN1C(=O)N[C@@H](Cc1ccccc1)C(=O)O (stereo partly drawn)	28%	-5	14%	-3
Cc1ccc(C(=O)NCC(=O)NCCCc2ccccc2)s1	67%	24	u	28
O=[N+]([O-])c1ccc2c(c1)nc1n2CCN(C2CCCCC2)C1	-9%	37*	u	49*
N#CCc1ccccc1C(=O)OCC(=O)N(Cc1ccccc1)Cc1ccccc1	u	x	-4%	x
O=C(Nc1ccc(Cl)c(Cl)c1)c1ccc2c(c1)OCO2	-14%	42*	250%	98*
CCOc1ccsc1C(=O)OC	0%	-3	39%	-10
C/C(=N\Nc1nccnc1Cl)c1ccc(Cl)c(Cl)c1	-25%	29*	1%	x
COc1ccc(C(=O)N2CCCC(Nc3ccc(C)c(C)c3)C2)cc1 (stereo not drawn)	-6%	-1	10%	-8
O=C(NCc1cccc(C(F)(F)F)c1)C1CCN(c2ncccn2)CC1	22%	-3	8%	23
O=C(OCC(=O)N1CCN(C(=O)c2ccco2)CC1)c1ccccc1C(=O)c1ccccc1	u	-1	-20%	-2
CCOC(=O)N1C2=NC(C(=O)OC)=C(C(=O)OC)[C@@H]3N(C)c4ccccc4[C@]23C[C@H]1C(=O)OC	-11%	23*	56%	-1
CC(CCN1C(N(C)C)=NC[C@@H]1C)c1ccccc1 (stereo partly drawn)	78%	x	u	x
CCC(NC(=O)c1cc(COc2cncc(Cl)c2)on1)c1ccc(C)cc1 (stereo not drawn)	5.2µM*	-2	53%	17
COc1cc(NC(=O)c2cc3cccc(OC)c3o2)cc(C(=O)Nc2cccc(C(F)(F)F)c2)c1	10µM*	-3	13µM*	-3
CNc1c(NS(=O)(=O)c2ccc(OC)c(Cl)c2)c(=O)oc2ccccc12	60%	9	-8%	15
CC1(C)CC(C)(c2ccc(O)cc2O)N(c2cccc(Cl)c2)C(=S)N1 (stereo not drawn)	u	-4	4.1µM*	-6
Cc1ccc(N2CC(C(=O)Nc3cccnc3)CC2=O)cc1C (stereo not drawn)	24%	-7	19%	-6
O=C(NCc1ccco1)C(=O)c1cn(CC(=O)N2CCCCC2)c2ccccc12	-15%	2	8%	8
O=C(CN1CCN(S(=O)(=O)/C=C/c2ccccc2)CC1)Nc1ccccc1N1CCOCC1	3.7µM*	-1	u	-6
CCc1ccc(-c2nc(CS(=O)CC(=O)NCCCN3CCOCC3)c(C)o2)cc1 (stereo not drawn)	7.4µM*	11	67%	14
O=C(OCC(=O)N1CCOCC1)c1cccc(S(=O)(=O)N2CCCc3ccccc32)c1	-15%	7	-10%	9
C/C(=N\Nc1ccccn1)c1cccs1	264%	46*	342%	93*
NC(=O)c1ccc(C(=O)N/N=C(/Cc2ccccc2)c2ccccc2)cc1	u	26*	42%	22
CNS(=O)(=O)c1cccc(C(=O)OCC(=O)N(Cc2ccccc2)C(C)(C)C)c1	-11%	-2	-4%	-4
SMILES	Pf growth 96h	Cycloheximide cs	Pf growth 48h	Shiga inhibitor
CCCCC(=O)Nc1nc2c(s1)COc1ccccc1-2	1%	38*	42%	42*
CCn1cnc2c1c(=O)n(Cc1cccc(Br)c1)c(=O)n2Cc1ccccc1	-22%	7	u	-5
COc1ccccc1NC(=O)C(C)N1C(=O)C2CCCCC2C1=O (stereo not drawn)	7%	x	36%	x
Cc1ccc(CC(=O)Nc2nc3ccccc3s2)cc1	127%	40*	74%	174*
Cc1cc(NC(=O)c2cc(-c3ccccc3C)nc3ccccc23)no1	u	-1	u	-4
CC(OC(=O)c1ccco1)C(=O)NC1CCCCC1 (stereo not drawn)	u	-3	8%	-20
Cc1ccc(C=Nc2ccccc2C(N)=O)o1	202%	61*	155%	61*
N#C/C(=C\c1ccc[nH]1)C(=O)NC1CC1	x	2	3%	-21
O=C(/C=C/c1ccccc1)NC(=S)Nc1ccc2c3c(cccc13)CC2	17%	-4	25%	-3
c1ccc(-n2nnc3ccccc32)nc1	61%	26*	57%	67*
CCOC(=O)c1c(C)[nH]c(C)c1S(=O)(=O)N(C)CC(=O)Nc1ccccc1	u	-3	-4%	25
Cc1occc1C(=O)Nc1ccc(S(=O)(=O)N2CCCC2)cc1	0%	9	11%	29*
COc1cccc(NC(=O)C(=O)N/N=C(\C)CC(=O)Nc2ccc(NC(C)=O)cc2)c1	114%	32*	128%	84*
O=C(NCCCN1CCCC1=O)c1ccc2c(c1)NC(=O)c1ccccc1S2	-13%	-7	x	-9
CCc1ccc(-c2nc(CN3CCC(C(=O)N4CCN(c5ccccc5)CC4)CC3)c(C)o2)cc1	1.9µM*	0	12%	-8
Cn1cc(CN(CCO)Cc2cccs2)c(-c2ccccc2F)n1	u	1	2%	-7
Cc1cccc(N(CC(=O)N/N=C/c2cc([N+](=O)[O-])ccc2Cl)S(C)(=O)=O)c1C	94%	-2	u	-4
CCOc1ncccc1C(=O)OCC(=O)Nc1ccc(-c2nc3ccc(C)cc3s2)cc1	57%	76*	227%	128*
N#Cc1cccc(CN2CCC(=O)N([C@H](CO)Cc3ccccc3)CC2)c1	32%	-1	-1%	0
CCSc1nnc(NC(=O)c2ccc(C)o2)s1	x	27*	89%	33*
O=C(Nc1ccccc1)NC1(C(=O)N2CCN(c3ncccn3)CC2)CCCCC1	0%	-2	13%	-14
COc1cc(/C=C/C(=O)NC(C)C2CC3CCC2C3)cc(OC)c1OC (stereo not drawn)	u	19*	u	101*
C/C(=N/Nc1ccc(C)cc1)C1(C)N(O)C(C)(C)C(c2ccco2)=[N+]1[O-] (stereo not drawn)	137%	17*	28%	36
CCc1ccc(NC(=O)COc2coc(CN3CCN(c4ccccc4)CC3)cc2=O)cc1	u	x	5.2µM*	x
CN(C)S(=O)(=O)c1ccccc1C#N	0%	1	1%	-10
SMILES	Pf growth 96h	Cycloheximide cs	Pf growth 48h	Shiga inhibitor
O=C(CN1CCCC1)N/N=C/c1c(O)ccc2ccccc12	u	4	-68%	-2
CC(C)c1ccc2nc(NC(=O)C3CC3)sc2c1	264%	52*	109%	70*
CN(c1ccc(O)cc1)c1nc(-c2cccs2)cs1	3%	-4	-12%	-6
C#CCOCCOCCOCCNc1nc(N2CCN(C(=O)Cn3cc(CCCCN)nn3)CC2)nc(N2CCN(C(=O)[C@H]([C@@H](C)CC)n3cc(CCCCN)nn3)CC2)n1	77%	x	-6%	x
CN(Cc1nccs1)C(=O)c1ccc2nc(Cc3ccccc3F)oc2c1	u	-3	10%	-13
O=[N+]([O-])c1ccccc1OCCCN1CCc2ccccc2C1	-100%	9.9*	-8%	27
Cn1c(SCC(=O)NCc2cccs2)nnc1-c1ccc(O)cc1	0%	-2	3%	-10
Cc1cc2cc(C=C(C#N)C#N)c(Cl)nc2cc1C	6%	25*	31%	+
CCn1c(SCC(=O)Nc2nccs2)nnc1-c1ccccn1	u	9	5%	-31
CC1(c2ccccc2)CC(C)(C)N2C(=O)C(=O)c3cccc1c32 (stereo not drawn)	26%	-2	12µM*	1
COc1ccc(N(CC(=O)Nc2ccc(S(=O)(=O)N3CCOCC3)cc2)S(=O)(=O)c2ccc(F)cc2)cc1	-1%	-2	13µM*	3
COc1ccc(Nc2nc(-c3ccccc3)c(C(=O)Nc3cccnc3)s2)cc1	u	24	-25%	38
